Bioassay records as filed in PubChem BioAssay.
14-3-3 Bad inh: disrupts binding of bovine 14-3-3 zeta to phospho-Bad peptide; P63103; TR-FRET 14-3-3zeta/Dy647-pBad peptide displacement, 1 h; inhibition, % at 21.7 µM; hit rate 0.71% among 220,000; AID 781;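 active means inhibition above about 70%, limit read from the data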;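 further: 0% = full 14-3-3 plus peptide FRET controls and 100% = background without 14-3-3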
p47phox inh: inhibitors of human p47phox binding; P14598; p47phox/p22phox peptide binding, fluorescence polarization, 2 h; inhibition, % at 24.7 µM; hit rate 0.53% among 220,000; AID 1274;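 active means inhibition above about 30%, limit read from the data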;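 further: 0% = p47phox with labelled peptide and 100% = labelled peptide alone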
Target sequence (P14598 whole entry, looked up): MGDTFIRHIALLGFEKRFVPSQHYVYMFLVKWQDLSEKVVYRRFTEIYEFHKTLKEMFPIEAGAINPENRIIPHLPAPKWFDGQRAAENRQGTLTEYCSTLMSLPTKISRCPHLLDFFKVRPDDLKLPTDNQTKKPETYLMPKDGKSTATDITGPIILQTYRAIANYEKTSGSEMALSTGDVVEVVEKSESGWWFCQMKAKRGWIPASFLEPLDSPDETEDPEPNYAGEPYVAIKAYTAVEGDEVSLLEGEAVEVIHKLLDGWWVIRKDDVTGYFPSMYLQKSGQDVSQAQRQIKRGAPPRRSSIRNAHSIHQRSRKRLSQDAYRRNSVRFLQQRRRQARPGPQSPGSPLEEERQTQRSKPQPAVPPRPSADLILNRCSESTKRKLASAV
Efa HMGR inh: blocks class II HMG-CoA reductase of Enterococcus faecalis; hit rate 0.41% among 190,000; purified E. faecalis HMGR, NADPH absorbance 340 nm kinetic; inhibition, % at 10 µM;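 active means inhibition above a set limit, the median over all tested compounds plus 3 SD, cut at about 9.5% in these data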;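 further: enzyme runs in reverse so mevalonate oxidation gives rising NADPH absorbance; 0% = complete reaction with DMSO and 100% = background rate lacking mevalonate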
dFosB activator: enhances mouse delta FosB homodimer DNA binding; P13346; purified delta FosB, TAMRA-CDK5 oligo fluorescence polarization; percent of positive-control signal above neutral wells; activation, % at 25 µM; hit rate 0.99% among 340,000; AID 493131;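 active means mean activation above about 17%, with every replicate also reaching it, limit read from the data, passing the limit was not always enough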
An asterisk follows results filed as active; . = no result shown; [ ] = dose if it differs, or a comment. Compounds with a hit are over-represented: about 1.9% of the library has one in this group of screens.

SMILES	14-3-3 Bad inh	p47phox inh	Efa HMGR inh	dFosB activator
CCCCCCNC(=O)C(=O)NCCc1ccc(Cl)cc1	-6	3	47*	-2
CCOC(CNc1ncnc2sc(-c3ccccc3)cc12)OCC	.	.	.	-2
CCCOc1ccc(C(=O)N/N=C/c2c[nH]c3ccc(Br)cc23)cc1	.	.	.	-13
COCc1cc(=O)[nH]c(Nc2nc3ccccc3o2)n1	-11	-9	-2	-15
O=C1S/C(=C\c2ccc(O)c([N+](=O)[O-])c2)C(=O)N1c1ccccc1Cl	-4	-2	1	-6
CCc1nn(C(C)C(=O)NCCc2ccc(OC)c(OC)c2)c(=O)c2cc3occc3n12 (stereo not drawn)	89*	-14	-4	-4
COCCCn1c2nc3ccccc3nc2c2c(=O)n(-c3ccccc3OC)cnc21	-5	-14	-6	-7
COc1cccc(/C=C/C(=O)OCC(=O)Nc2ccc3[nH]c(=O)[nH]c3c2)c1OC	.	.	.	8
Cc1ccc(C(=O)N2CCCCC2)cc1S(=O)(=O)N1CCCC1	.	.	.	1
COc1ccc(NC(=O)CSc2nc3c(cc2C#N)CN(C)CC3)cc1	8	-4	1	-10
COc1ccc([C@@H]2[C@@H]3C(=O)N(C(C)(C)C)C(=O)[C@@H]3[C@]3(C)C(=O)N(c4cccc(Br)c4)C(=O)N23)cc1	.	.	.	4
C#CCOCCOCCOCCNc1nc(N2CCN(C(=O)Cn3cc(CCCCN)nn3)CC2)nc(N2CCN(C(=O)[C@H](C)n3cc(CCCN=C(N)N)nn3)CC2)n1	80*	8	1	.
O=C(Nc1ccc(F)cc1)C1CC(=O)n2cnnc2N1 (stereo not drawn)	-12	28	9.7*	-5
Cc1ccc(N(CC(N)=O)C2SC(=O)N(C)C2=O)cc1 (stereo not drawn)	80*	-5	-2	-6
Cc1cc(NC(=O)CSc2nc3c(sc4ccccc43)c(=O)n2CCCN2CCOCC2)n[nH]1	-6	0	0	-20
CC(=O)N1N=C(c2cccc([N+](=O)[O-])c2)OC1(C)CC(=O)Nc1ccccc1 (stereo not drawn)	81*[fluorescence artefact?]	-11	4	6
CCCCCN=C(N)N/N=C/c1c[nH]c2ccc(OC)cc12	.	.	.	18*
O=C(CCc1nc2ccccc2c(=O)[nH]1)NCCN1C(=O)S/C(=C\c2ccccc2Cl)C1=O	.	.	.	2
Cc1cc(C)n(C(=O)COc2ccccc2C)n1	1	4	13*	-1
Cc1ccccc1OCCn1cc(C(=O)O)c2ccccc21	5	3	1	-2
O=C1C(=Cc2cccn2-c2ccccc2)C(=O)c2ccccc21	82*[fluorescence artefact?]	33*	-3	-4
CC(=O)c1cccc(NC(=O)CCCSc2ccccc2)c1	.	.	.	-2
O=C(O)c1cc2cc(Cl)cc(Cl)c2oc1=O	83*	-5	-7	-6
CCOC(=O)c1c(NC2=NS(=O)(=O)c3ccccc32)sc2c1CCC(C)C2 (stereo not drawn)	-8	-14	-3	6
O=C(NNC(=O)c1ccc[nH]1)Nc1cccc(C(F)(F)F)c1	-1	-16	.	-7
SMILES	14-3-3 Bad inh	p47phox inh	Efa HMGR inh	dFosB activator
O=C(N=Nc1c(O)n(Cc2ccccc2)c2ccccc12)c1ccc(O)cc1	3	-3	-3	-5
CN(C)CCCn1c(SCC(=O)Nc2nc(-c3cccc(Br)c3)cs2)nc2ccccc2c1=O	-27	76*	.	-312
Cc1cccc(NC(=O)Cn2c(=O)n(C)c3ccccc32)c1	-6	-4	12*	-1
COc1cccc(/C=C2/Sc3ccc(C(=O)NCCN4CCCC4)cc3NC2=O)c1	.	.	.	36*
COc1ccc(C(=O)NC2CCCCCC2)cc1S(=O)(=O)N1CCOCC1	.	.	.	0
CC(=O)Nc1nc(C)c(C(C)=O)s1	11	2	1	-6
C=CCOc1ccc(CNc2ccc(NC(=O)CC(C)C)cc2)cc1OC	0	-14	-1	0
O=C1Nc2ccccc2/C1=N/N=C/c1ccc(-c2ccc([N+](=O)[O-])cc2)o1	95*	51*	2	2
CCOC(=O)Cn1c(C)cc(=O)c2cccc(C)c21	9	5	12*	1
CCN(CC)CCN(C(=O)c1ccc2ccccc2c1)c1nc2cc3c(cc2s1)OCO3	.	.	.	53*
O=C(NCCc1ccccc1)C(=O)NCCC1CCCCN1S(=O)(=O)c1ccccc1 (stereo not drawn)	.	.	.	0
COc1cc(C2Nc3cccc4cccc(c34)N2)ccc1O	.	.	.	52*
CCOc1ccc(N(CC(=O)Nc2c(C)n(C)n(-c3ccccc3)c2=O)S(=O)(=O)c2ccccc2)cc1	0	-5	-4	-4
O=C(CN1CCCC1)Nc1c2c(nc3ccccc13)N(Cc1ccccc1)CC2	84*	-18	0	2
O=C(O)CN1CCCCCC1=O	-1	0	4	-2
COc1ccc(/C=C2\Sc3ccc(C(=O)NCCN4CCCCCC4)cc3N(C)C2=O)cc1	.	.	.	27*
COC(=O)c1ccccc1NC(=O)c1ccc(Cn2cc(Cl)cn2)o1	-2	-10	-2	-7
Cc1cnc(C(=O)OCc2nc3ccsc3c(=O)[nH]2)cn1	.	.	.	-4
O=C1CN=C(Nc2ccccc2)N1Cc1cccs1	72*	-17	-4	-6
Oc1c(CN2CCOCC2)cc(CN2CCOCC2)c(O)c1CN1CCOCC1	.	.	.	-7
CC1CC(C)CN(CC(C)(C)NS(=O)(=O)c2ccccc2)C1 (stereo not drawn)	77*	4	-5	3
Cc1cccc(CC2CC(=O)N(c3nc4ccccc4s3)C2=O)c1 (stereo not drawn)	-6	1	-4	-4
COc1ccc(/C=C2\SC(=S)N(CCC(=O)Nc3ccc(O)cc3)C2=O)cc1	.	.	.	34*
Cc1ccc(C)c(S(=O)(=O)/N=C2\C=C(NS(=O)(=O)c3ccccc3)C(=O)c3ccccc32)c1	.	.	.	-13
O=C(CCN1C(=O)/C(=C/c2ccc3c(c2)OCO3)SC1=S)NNC(=O)c1cccnc1	71*	20	-8	-1
SMILES	14-3-3 Bad inh	p47phox inh	Efa HMGR inh	dFosB activator
Nc1ncc(-c2ccc([N+](=O)[O-])cc2)cn1	9	78*	-2	-2
COc1ccccc1NC(=O)C(=O)N/N=C/c1ccc([N+](=O)[O-])s1	84*	27	-1	-7
COc1ccc2nc3cc(Cl)ccc3c(Nc3cc(C(C)C)c(O)cc3C)c2c1	29	30	.	89*
COc1ccc(CCN(C)C(=O)c2cc(S(=O)(=O)N3CCCCCC3)ccc2OC)cc1OC	.	.	.	0
CCc1nn(C(C)C(=O)NCCc2ccccc2)c(=O)c2cc3occc3n12 (stereo not drawn)	.	.	.	-7
CC(=O)c1ccc(N=Nc2c(C)[nH][nH]c2=O)cc1	.	.	.	-1
Cc1ccc(/C=C2\SC(=S)N(Cc3ccccc3)C2=O)o1	-2	-8	-5	-3
O=C(Nc1nc2nc(-c3ccccc3)cc(-c3ccccc3)n2n1)c1ccco1	8	-21	1	68*
CCNC(=O)c1c(NC(=O)c2cc(-c3cc(C)ccc3O)n[nH]2)sc2c1CCCC2	45	52*	1	-9
